Data on 40 molecules can be found in PubChem BioAssay (NCATS).

Inconclusive results are not listed. A call without a number means that no potency is given here. Active and inactive are the calls of the source. Calls follow the shape of the dose curve; as a rule, active = well fitted inhibition curve with a large enough effect; inconclusive = small, poorly fitted or top-dose-only effect; inactive = flat fitted curve, though single readings scatter.
Potency is read from the fitted curve at half-maximal effect.

One assay in a line: qHTS for Inhibitors of Plasmodium falciparum (7G8) proliferation (AID 504316). Also: nearly all actives have a fitted effect of over 65% in size. The following applies: P. falciparum 7G8 in erythrocytes, SYBR Green DNA, 72 h; series mostly up to 6.7 µM. The essentials: (§1)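 Erythrocytes infected with P. falciparum line (0.3% parasitemia, 2.5% hematocrit final) incubated with compounds 72 h at 37 °C, 5% CO2; SYBR Green lysis buffer added, fluorescence read next day. Normalized to 0.29 uM artemisinin and DMSO.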
(In general: qHTS replaces the single test concentration by a dilution series.)
Take `COc1ccc(O[C@H]2C=C[C@@H](c3ccccc3)O[C@H]2CON=C(C)CCN2CCCCc3nc(C)c(C)cc32)cc1`: the Potency is 1.51 µM (active).
Turning to `COc1ccc([C@]23Cc4cc(C#N)ccc4[C@H](O2)c2c(cc(C)n(Cc4ccccc4)c2=O)O3)cc1`, the Potency was 1.69 µM (active).
On the same count and under the same terms, the entry for `COC(=O)N[C@H](CC(C)=O)c1cccs1` is “inactive”.
Same read-out and setting: the figure for `CC(C)=CCC1(CC=C(C)C)C(=O)C(C(=O)c2ccccc2)=C2OC(C)(C)CCC2(CC=C(C)C)C1=O` (stereo not given) is 1.69 µM (active).

A short description of another assay: qHTS for Inhibitors of Plasmodium falciparum (HB3) proliferation (AID 504318). Also: nearly all actives have a fitted effect of over 60% in size. Particulars: P. falciparum HB3 in erythrocytes, SYBR Green DNA, 72 h; series mostly up to 7.21 µM. The method in brief: as §1
For `CCN1C(N(C)CCc2ccc(Br)cc2)=NC(c2ccccc2)C(C(=O)OC)=C1C` (stereo not given), the Potency entry was “inactive”.
With `COC1=C(C(=O)c2ccccc2)C(=O)[C@@]2(CC=C(C)C)C[C@@H]([S+](=O)([O-])c3ccccc3)C(C)(C)[C@@]1(CC=C(C)C)C2=O`, the Potency was 1.9 µM (active).
Still for that read-out and setting: the entry for `C#CCN1C(=O)[C@]2(O[C@H](COc3ccccc3)CC3=CCCC32)c2c(Br)cccc21` (stereo not given in full) is “inactive”.
The same measure, in the same setting: as for `COC(=O)C1=C(C(=O)OC)[C@@H]2N(CC=C(C)C)c3ccccc3[C@@]23CCC(=O)N(Cc2cccc(C(F)(F)F)c2)C3=N1`, the figure is 2.94 µM (active); as for `COC(=O)C1=C(C)N(Cc2ccccc2)C(=NCCc2ccccn2)NC1c1cccc(C(F)(F)F)c1` (stereo not given), “inactive”; as for `CCN1C(=NCCc2c[nH]c3ccccc23)NC(c2cccc(F)c2)C(C(=O)OC)=C1C` (stereo not given), “inactive”.
Still for that read-out and setting: as for `CCN1C(N(C)CCc2c[nH]c3ccccc23)=NC(c2cccc(C(F)(F)F)c2)C(C(=O)OC)=C1C` (stereo not given), the entry is “inactive”.
With `C[C@@H]1CC[C@H]2C(=O)N(Cc3ccc(Cl)cc3)C[C@@H](O)CN2[C@@H]1c1ccc(Br)cc1`, the Potency entry is “inactive”.
On the same count and under the same terms, as for `COC(=O)[C@]1(CC=Cc2ccccc2)C=C[C@@H](C)[C@H](c2ccccc2Br)N1C(=O)C(F)(F)F`, the figure is 1.9 µM (active).
Same read-out and setting: the entry for `COC(=O)C1=C(C)N(CC2CC2)C(N(C)Cc2ccc(OC)cc2)=NC1c1ccccc1` (stereo not given) is “inactive”.
Still for that read-out and setting: the entry for `COC(=O)C1=C(C)N(Cc2ccccc2)C(=O)NC1CCc1ccccc1` (stereo not given) is “inactive”.
Regarding `C[C@H]1CC[C@H]2C(=O)O[C@H](COc3ccc(C(C)(C)C)cc3)CN2[C@H]1c1ccc(Br)cc1`, the Potency is 3.29 µM (active).
For `COC(=O)C1=C(C(=O)OC)[C@@H]2N(C)c3ccccc3[C@@]23C[C@@H](CO)N(C(=O)NC2CCCC2)C3=N1`, the Potency is 1.9 µM (active).
Regarding `CCCCCCCc1cc2ccccc2c2c(C(=O)OC)c(C)c(C(=O)OC)n12`, the Potency result is “inactive”.
Same read-out and setting: the figure for `COC(=O)c1ccc(CN2C(=O)[C@@]3(CC(C)=CC[C@@H](COc4ccccc4)O3)c3c(Br)cccc32)cc1` is 1.51 µM (active); for `COC(=O)C1=C(C(=O)OC)[C@@H]2N(Cc3ccccc3)c3ccccc3[C@@]23CCC(=O)N(CC2CC2)C3=N1` it is 3.29 µM (active); for `COc1ccc(O[C@H]2C=C[C@@H](c3ccccc3)O[C@H]2COC(=O)CCC(C)=NOCC[C@@H]2C=C[C@H](OC(C)=O)[C@@H](COC(C)=O)O2)cc1` it is “inactive”.
Same read-out and setting: the entry for `COC(=O)[C@H]1[C@@H](c2ccccc2)NC(=O)O[C@@H]1C` is “inactive”.
Still for that read-out and setting: the figure for `COC(=O)c1c(C(=O)OC)c2c3cc(OC)c(OC)cc3cc([Si](C)(C)C)n2c1C(=O)OC` is 2.13 µM (active); for `C[C@H]1C[C@@H](C)O[C@@]2(C1)C(=O)N(Cc1ccc(F)cc1)c1ccccc12` it is “inactive”; for `C[C@H]1C=CCC(=O)N[C@@H](c2ccccc2)[C@@H](C)C=CCC(=O)N[C@@H]1c1ccccc1` it is 1.51 µM (active).
For `COc1cc2c(c(OC)c1OC)C(c1ccccc1)(c1ccccc1)CC2NC(=O)C(F)(F)F` (stereo not given), the Potency is 2.39 µM (active).
Still for that read-out and setting: as for `c1ccc(CNc2oc(-c3ccccc3)nc2-c2cccc3ccccc23)cc1`, the figure is 3.29 µM (active); as for `CCN1C(=NCc2ccc3c(c2)OCO3)NC(c2ccccc2)C(C(=O)OC)=C1C` (stereo not given), “inactive”; as for `COc1ccc2c(c1)C[C@@H](C)O[C@]21C(=O)Nc2ccccc21`, “inactive”.
`C[C@]12C[C@@](C)(C=C1C=Cc1ccc(F)cc1)C(=O)C[C@H]2c1ccc(F)cc1`: the Potency was 1.69 µM (active).
On the same count and under the same terms, as for `COC(=O)C1=C(C(=O)OC)[C@@H]2N(C)c3ccccc3[C@@]23C[C@@H](C(=O)OC)N(C(=O)NC2CCCC2)C3=N1`, the entry is “inactive”; as for `FC(F)(F)c1cc(NC(=S)Nc2ccc3ccccc3c2)cc(C(F)(F)F)c1`, 2.13 µM (active).
Same read-out and setting: the figure for `C[C@@H]1CC[C@H]2C(=O)O[C@@H](COc3ccc(C(C)(C)C)cc3)CN2[C@@H]1c1ccc(Br)cc1` is 1.69 µM (active).
Still for that read-out and setting: the figure for `CC1=CC[C@@H](COc2ccccc2)O[C@@]2(C1)C(=O)N(Cc1ccccc1C(F)(F)F)c1cccc(Br)c12` is 1.69 µM (active).
Regarding `COC(=O)C1=C(C)N(Cc2ccccc2)C(=NCCc2c[nH]c3ccccc23)NC1c1cccc(F)c1` (stereo not given), the Potency entry was “inactive”.
Still for that read-out and setting: the entry for `COC(=O)C1=C(C)N(Cc2ccccc2)C(=NCCc2cccnc2)NC1c1ccccc1` (stereo not given) is “inactive”.
On to `C=CCN=C1NC(c2cccc(C(F)(F)F)c2)C(C(=O)OC)=C(C)N1CC` (stereo not given), for which the Potency entry is “inactive”.
Still for that read-out and setting: the figure for `COC(=O)CC1c2ccccc2C=C(C=Cc2ccc3c(c2)OCO3)N1C(=O)OC` (stereo not given) is 1.69 µM (active).
The same measure, in the same setting: as for `COC(=O)C1=C(C)N(Cc2ccccc2)C(=NCc2ccc(OC)cc2)NC1c1cccc(F)c1` (stereo not given), the entry is “inactive”.
Same read-out and setting: as for `C=CCN=C1N[C@H](c2ccc(Br)cc2)C(C(=O)OC)=C(C)N1Cc1ccccc1`, the entry is “inactive”.
